Source: PubChem BioAssay AID2562 (National Center for Advancing Translational Sciences (NCATS), 2010)
Records with an inconclusive call do not appear. The source made the active and inactive calls. The call rests on the fitted dose curve; in most records, active means well fitted curve in the direction sought with a large enough effect; inconclusive means small, poorly fitted or top-dose-only effect, or effect the other way, or another doubt; inactive means no such curve, though single readings can be large or run the other way.

The compounds below were run against Pyruvate kinase PKLR (Homo sapiens) (UniProt P30613) (assay: Secondary LDH Assay for Activators of Human Reticulocyte Pyruvate Kinase: for Probe SAR). Conditions: purified hPK-R, LDH-coupled NADH fluorescence kinetic; series mostly up to 58.4 µM.
Text: NIH Chemical Genomics Center [NCGC] Wael M. Rabeh, Lyudmila Nedyalkova and Hee-Wan Park [Structural Genomics Consortium, 100 College St. Toronto, Ontario, Canada] NCGC Assay Overview: Human pyruvate kinase reticulocyte (hPK-R) enzyme was supplied as a highly purified (>95% pure) preparation from Structural Genomics Consortium in Toronto (Ontario, Canada) and a secondary assay was used to evaluate compounds. This assay couples the formation of pyruvate from hPK-R using lactate dehydrogenase (LDH) and NADH. The depletion of NADH is followed in a fluorescent-based kinetic assay that follows the formation of pyruvate to lactate, as catalyzed LDH. Pyruvate kinase substrates, PEP and ADP, were present in the assay at 0.1 mM and 4 mM respectively. In this kinetic assay initial rates were determined by following the fluorescence of NADH depletion.
NCGC Assay Protocol Summary: Three uL of substrate mix (final concentration, 50 mM Tris-Cl pH 8.0, 200 mM KCl, 15 mM MgCl2, 0.1 mM PEP, 4.0 mM ADP, and 0.2 mM NADH) was dispensed into black-solid 1536 well plates. 23 nL of compounds were delivered by a pin tool and 1 uL of enzyme mix (final concentrations, 10 nM hPK-R and 1 uM of LDH) was added. Plates were immediately placed in ViewLux (Perkin Elmer) and NADH fluorescence was determined at 30 second exposure intervals for between 3 and 6 minutes. Data were normalized to the uninhibited and EC100 activation using known activators such as fructose-bis-phosphate.

Pyruvate kinase PKLR (Homo sapiens), sequence (P30613 whole entry, looked up): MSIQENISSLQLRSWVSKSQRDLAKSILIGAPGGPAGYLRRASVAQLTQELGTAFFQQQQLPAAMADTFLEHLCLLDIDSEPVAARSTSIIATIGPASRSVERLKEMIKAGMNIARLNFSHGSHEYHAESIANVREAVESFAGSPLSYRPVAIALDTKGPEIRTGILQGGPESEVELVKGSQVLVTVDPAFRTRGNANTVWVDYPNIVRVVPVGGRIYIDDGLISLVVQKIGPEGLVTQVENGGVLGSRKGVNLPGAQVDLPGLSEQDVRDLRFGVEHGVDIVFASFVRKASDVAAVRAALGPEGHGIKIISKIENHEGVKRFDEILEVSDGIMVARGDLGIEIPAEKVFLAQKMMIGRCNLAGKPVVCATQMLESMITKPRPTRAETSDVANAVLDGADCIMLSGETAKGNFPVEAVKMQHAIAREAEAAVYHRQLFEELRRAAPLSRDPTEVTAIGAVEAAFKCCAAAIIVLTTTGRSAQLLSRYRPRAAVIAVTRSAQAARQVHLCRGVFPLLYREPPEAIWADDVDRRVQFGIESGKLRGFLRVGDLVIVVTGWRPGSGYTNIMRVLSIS

Potency, inactive:
COc1cccc(NS(=O)(=O)c2ccc3c(c2)CCC(=O)N3)c1, O=C1c2ccccc2C(=O)N1c1ccc(Cl)cc1, Cc1ccc(NS(=O)(=O)c2ccc3[nH]c(=O)[nH]c3c2)cc1C, COc1ccc(N2C(=O)c3ccccc3C2=O)cc1, O=C1CCc2cc(S(=O)(=O)Nc3cccc(F)c3)ccc2N1, O=C1c2ccccc2C(=O)N1c1ccc2ccccc2n1, O=C1c2ccccc2C(=O)N1c1ncccc1O, Cc1ccc(NS(=O)(=O)c2ccc3c(c2)oc(=O)n3C)cc1C, COc1cc(N2C(=O)c3ccccc3C2=O)c2ncccc2c1, O=C1NS(=O)(=O)c2ccccc21, O=C1CCc2cc(S(=O)(=O)Nc3ccc(-c4ccccc4)cc3)ccc2N1, Cc1ccc(-c2nc3ccc(Cl)cn3c2Nc2ccccc2)o1, Cc1ccc(NS(=O)(=O)c2cc3c(cc2N(C)C)CCC(=O)N3)cc1C, COc1ccccc1NS(=O)(=O)c1ccc2c(c1)CCC(=O)N2, O=C1c2ccccc2C(=O)N1c1cc(=O)c2ccccc2[nH]1, Cc1ccc(NS(=O)(=O)c2cc3c(cc2N2CCC2)NC(=O)CC3)cc1C, Cc1cccc(NS(=O)(=O)c2ccc3c(c2)CCC(=O)N3)c1, Fc1ccccc1-c1ccc(-c2nc3ccc(Cl)cn3c2Nc2ccc(Cl)cc2)o1, Cc1ccc(NC(=O)c2ccc3c(c2)CCC(=O)N3)cc1C, COc1ccc(NS(=O)(=O)c2ccc3c(c2)CCC(=O)N3)cc1, Cc1ccc(NS(=O)(=O)c2cc3c(cc2-c2cn[nH]c2)NC(=O)CO3)cc1C, COc1cccc(N2C(=O)c3ccccc3C2=O)n1, CC(=O)N1c2ccc(S(=O)(=O)Nc3ccc(C)c(C)c3)cc2CC1C (stereo not given), Cc1ccc(NS(=O)(=O)c2cc3c(cc2N(C)C)NC(=O)CC3)cc1C, Cc1ccc(NS(=O)(=O)c2ccc3c(c2)CCC(C)(C)O3)cc1C, O=C1CCc2cc(S(=O)(=O)Nc3ccc4ccccc4c3)ccc2N1, O=S1(=O)N=C(Oc2cccc(Cl)c2)c2ccccc21, O=C1CCc2cc(S(=O)(=O)NCc3ccccc3)ccc2N1, COc1cccc(N2C(=O)c3ccccc3C2=O)c1, O=C1c2ccccc2C(=O)N1c1cccc2cccnc12, O=C1CCc2cc(S(=O)(=O)Nc3cccc4ccccc34)ccc2N1, CCNc1cccc(S(=O)(=O)N2CCN(S(=O)(=O)c3ccc4c(c3)OCCO4)CC2)c1, O=C1c2ccccc2C(=O)N1c1cccc2ccncc12, Cc1ccc(NS(=O)(=O)c2cc3c(cc2F)NC(=O)CC3)cc1C, Cc1ccc(C)c(OC2=NS(=O)(=O)c3ccccc32)c1, Cc1cccc(OC2=NS(=O)(=O)c3ccccc32)c1, O=C1CCc2cc(S(=O)(=O)Nc3ccccc3Cl)ccc2N1, COc1cc(F)c(S(=O)(=O)N2CCCN(S(=O)(=O)c3cccc(N)c3)CC2)c(F)c1, CC(=O)N1CCc2cc(S(=O)(=O)Nc3ccc(C)c(C)c3)ccc21, Cc1ccc(NS(=O)(=O)c2ccc3c(c2)N(C)C(=O)CO3)cc1C
